Results taken from PubChem BioAssay (NCATS).
Inconclusive results are not listed. Activity calls are given as the source filed them. Calls follow the shape of the dose curve; as a rule, active = well fitted curve in the direction sought with a large enough effect; inconclusive = small, poorly fitted or top-dose-only effect, or another doubt; inactive = no such curve, though single readings can be large; an effect the other way counts as inactive or inconclusive.

Assays:
[1] = qHTS for Inhibitors of Ubiquitin-specific Protease USP2a Using CHOP2 as the Reporter: Cytotox Assay (AID 652170)
Summary of the method: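 Cytotoxicity read as ATP luminescence (CellTiter-Glo) after 72 hr compound treatment at 37 deg C. Cells: HCT116, 600/well in DMEM plus 10% FBS. Normalization between DMSO-treated cells and cell-free wells.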

[2] = target: Ubiquitin carboxyl-terminal hydrolase 2 (Homo sapiens) (UniProt O75604); assay: qHTS for Inhibitors of Ubiquitin-specific Protease USP2a Using CHOP2 as the Reporter: K484 Substrate (AID 652173);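 also: cleavage of internally quenched K48 di-ubiquitin substrate measured as rising fluorescence over time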
Ubiquitin carboxyl-terminal hydrolase 2 (Homo sapiens), sequence (O75604 whole entry, looked up): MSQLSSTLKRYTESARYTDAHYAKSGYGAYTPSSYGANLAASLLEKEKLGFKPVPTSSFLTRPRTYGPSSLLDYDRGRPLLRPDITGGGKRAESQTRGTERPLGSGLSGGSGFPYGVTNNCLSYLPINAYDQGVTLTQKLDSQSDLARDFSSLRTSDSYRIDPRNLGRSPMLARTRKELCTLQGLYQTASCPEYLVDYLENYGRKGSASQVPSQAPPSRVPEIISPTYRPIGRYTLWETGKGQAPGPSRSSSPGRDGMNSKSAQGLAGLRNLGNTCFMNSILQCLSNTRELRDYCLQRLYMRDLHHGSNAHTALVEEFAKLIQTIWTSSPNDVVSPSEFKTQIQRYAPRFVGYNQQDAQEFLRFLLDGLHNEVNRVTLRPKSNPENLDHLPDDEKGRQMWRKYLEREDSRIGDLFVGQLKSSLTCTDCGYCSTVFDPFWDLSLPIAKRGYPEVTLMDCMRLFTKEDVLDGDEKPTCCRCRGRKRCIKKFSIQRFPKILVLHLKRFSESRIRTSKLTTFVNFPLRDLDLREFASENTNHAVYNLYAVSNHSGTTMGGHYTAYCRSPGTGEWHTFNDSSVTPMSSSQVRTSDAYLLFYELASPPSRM
Summary of the method: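 Kinetic fluorescence (Ex 525/Em 598) tracked cleavage of an internally quenched K48 di-ubiquitin substrate, added as a 100 nM solution. The enzyme was added as a 5 nM USP2 solution before compound pinning, with no-enzyme controls. Buffer: Tris pH 8, beta-mercaptoethanol, CHAPS.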
Also: nearly all actives have a fitted effect of over 70% in size.
Potency is read from the fitted curve at half-maximal effect.

With `Cc1ccc(S(=O)(=O)Nc2cnccc2C(=O)Nc2nc(-c3ccc4c(c3)CCCC4)cs2)cc1` the Potency [1] was 20.9 µM (active) and the Potency [2] was 2.17 µM (active).

For `Cc1ccc(-c2cc(C(=O)Nc3cccnc3)c3ccccc3n2)cc1C`, the Potency [1] was “inactive” and the Potency [2] was 19.3 µM (active).

For `O=C(Nc1ccc(C(=O)Nc2nccs2)cc1)c1ccc2ccccc2c1`, the Potency [1] was “inactive” and the Potency [2] was 3.85 µM (active).

For `Cc1ccc(S(=O)(=O)Nc2cnccc2C(=O)Nc2nc3ccccc3s2)cc1`, the Potency [1] was “inactive” and the Potency [2] was 3.43 µM (active).

In the case of `Cc1ccc(-c2cc(C(=O)Nc3ccc(S(C)(=O)=O)cc3)c3ccccc3n2)cc1C`, the Potency [1] is reported as “inactive” and the Potency [2] is reported as 6.85 µM (active).

For `Cc1ccc(-c2cc(C(=O)Nc3ccc(S(=O)(=O)Nc4ccncc4)cc3)c3ccccc3n2)cc1C`, the Potency [1] was “inactive” and the Potency [2] was 9.68 µM (active).

For `CCCc1ccc(C(=O)Nc2ccc(S(=O)(=O)Nc3nccs3)cc2)cc1`, the Potency [1] was “inactive” and the Potency [2] was 21.7 µM (active).

For `Cc1ccc(-c2cc(C(=O)Nc3ccc(S(=O)(=O)Nc4cccnc4)cc3)c3ccccc3n2)cc1C`, the Potency [1] was “inactive” and the Potency [2] was 6.85 µM (active).

For `O=C(Nc1nc(-c2ccccc2)cs1)c1ccncc1NS(=O)(=O)c1cccs1`, the Potency [1] was “inactive” and the Potency [2] was 3.43 µM (active).

With `Cc1ccc(S(=O)(=O)Nc2ccccc2Nc2nc(-c3ccccc3)cs2)cc1` the Potency [1] was “inactive” and the Potency [2] was 3.85 µM (active).

For `Cc1ccc(-c2cc(C(=O)Nc3ccncc3)c3ccccc3n2)cc1C`, the Potency [1] was 18.7 µM (active) and the Potency [2] was 13.7 µM (active).

For `Cc1ccc(-c2cc(C(=O)Nc3cccc(S(=O)(=O)Nc4nccs4)c3)c3ccccc3n2)cc1C`, the Potency [1] was “inactive” and the Potency [2] was 3.06 µM (active).

For `CCCCC1CCC(C(=O)Nc2ccc(S(=O)(=O)Nc3cc(C)on3)cc2)CC1` (centres undefined), the Potency [1] was “inactive” and the Potency [2] was 12.2 µM (active).

For `Cc1cc(S(=O)(=O)Nc2cnccc2C(=O)Nc2nc(-c3ccccc3)cs2)c(C)o1`, the Potency [1] was 23.5 µM (active) and the Potency [2] was 3.43 µM (active).

With `O=C(Nc1ccc(S(=O)(=O)Nc2ncc(-c3ccccc3)s2)cc1)c1ccc2ccccc2c1` the Potency [1] was “inactive” and the Potency [2] was 3.06 µM (active).

In the case of `O=C(Nc1ccc(S(=O)(=O)Nc2nccs2)cc1)c1ccc(-c2ccccc2)cc1`, the Potency [1] is reported as “inactive” and the Potency [2] is reported as 24.3 µM (active).

In the case of `Cc1ccc(-c2cc(C(=O)Nc3ccc(S(=O)(=O)Nc4ccccn4)cc3)c3ccccc3n2)cc1C`, the Potency [1] is reported as “inactive” and the Potency [2] is reported as 4.32 µM (active).

With `Cc1ccc(-c2cc(C(=O)NCc3ccc(S(N)(=O)=O)cc3)c3ccccc3n2)cc1C` the Potency [1] was “inactive” and the Potency [2] was 9.68 µM (active).

For `Cc1ccc(-c2cc(C(=O)Nc3ccc(S(=O)(=O)N(C)Cc4nccs4)cc3)c3ccccc3n2)cc1C`, the Potency [1] was “inactive” and the Potency [2] was 3.85 µM (active).

For `O=S(=O)(Nc1nccs1)c1ccc(Nc2nc(-c3ccc(-c4ccccc4)cc3)cs2)cc1`, the Potency [1] was “inactive” and the Potency [2] was 1.93 µM (active).

With `N#Cc1cnc(NS(=O)(=O)c2ccc(NC(=O)Cc3ccc(F)c(Cl)c3)cc2)s1` the Potency [1] was “inactive” and the Potency [2] was 15.3 µM (active).

With `O=C(C[C@H]1CC[C@@H](C(=O)Nc2ccc(S(=O)(=O)Nc3nccs3)cc2)C1)c1ccccc1` the Potency [1] was “inactive” and the Potency [2] was 19.3 µM (active).
